# High-throughput results: PubChem, several laboratories
# 3CLpro inhibitor: SARS-CoV 3CLpro protease inhibitors, primary screen, biochemical, quenched FRET | Replicase polyprotein 1ab (Severe acute respiratory syndrome coronavirus), P0C6X7 | recombinant SARS-CoV 3CLpro, quenched FRET peptide cleavage | inhibition, % at 6 µM | 290,000 tested, 0.14% active; in the data active means inhibition above about 12%
# PfHsp40 rescue: rescue of yeast from PfHsp40 toxicity, primary screen, S. cerevisiae, ATP luminescence | growth rescue, % at 12.5 µM | S. cerevisiae expressing PfHsp40, growth rescue | 340,000 tested, 0.68% active; in the data active means growth rescue above about 28%, passing the limit was not always enough;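 further: yeast W303a lacking pdr1 and pdr3 grown in galactose medium; growth measured after three days at 30 °C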
# BH1578 lux ind: inducers of Vibrio cholerae quorum light production without autoinducers, primary screen, BH1578 luxS cqsA deficient, single point; 350,000 tested, 0.16% active; AID 588436, 2011; V. cholerae BH1578 lux reporter, luminescence, 6 h; activation, % at 18.7 µM; in the data active means activation mostly above about 9.7%, no sharp cut-off
# PrP UTR inh: inhibition of PrP 5' UTR reporter expression; 340,000 tested, 0.35% active; inhibition, % (test concentration not listed); AID 488862, 2010; cell-based PrP 5' UTR mRNA reporter, plate reader; in the data active means inhibition above about 52%
# SSB-PriA inh: inhibitors of Klebsiella pneumoniae PriA binding to SSB C-terminal tail, primary screen, biochemical, AlphaScreen | 430,000 tested, 0.6% active | inhibition, % at 33 µM | AlphaScreen SSBct-PriA binding, biotinylated peptide; in the data active means inhibition mostly above about 37%, no sharp cut-off; inactive means mostly below about 20%
# PrPC surface inh: inhibitors of human cell surface prion protein PrPC, primary screen, cell-based, TR-FRET | 370,000 tested, 0.43% active | TR-FRET read-out | AID 720596, 2013 | Major prion protein (Homo sapiens), P04156 | inhibition, % at 13.8 µM; in the data active means inhibition above about 24%
# Numbers stand for hits; i = inactive; ? = inconclusive; nt = no result shown; ! = not confirmed by another sample. The list is not random: actives were taken first. Their share in the collection is about 1.6%.
SMILES,3CLpro inhibitor,PfHsp40 rescue,BH1578 lux ind,PrP UTR inh,SSB-PriA inh,PrPC surface inh
Cc1ccccc1N=Nc1ccc(NC(=O)c2sc3ccccc3c2Cl)c(C)c1,nt,nt,nt,nt,i,nt
CNC(=O)c1nnsc1S(=O)c1ccc(Cl)cc1 (configuration not stated),i,79,i,i,i,i
O=C(O)c1ccc(C(=O)Nc2cccc3ccccc23)c(C(=O)O)c1,i,?,224.8,i,i,i
COc1ccc2[nH]cc(S(=O)(=O)c3ccc(F)cc3)c(=O)c2c1,i,i,i,i,104.2,i
Nc1c2c3c(sc2nc(=O)n1N)CCCC3,i,i,i,i,i,i
O=C(NCC#CCN1CCc2ccccc2C1)c1cccc(Br)c1,nt,nt,nt,nt,i,nt
O=C(Nc1nc(-c2ccccn2)cs1)c1ccc(C2SCCS2)cc1,nt,nt,nt,nt,i,nt
CCn1ccnc1N1CCN(C(=O)c2ccc(S(=O)(=O)N3CCCC3)cc2)CC1,nt,nt,nt,nt,i,nt
Cc1cc2cc(CNC(=S)NC(C)(C)C)ccc2[nH]1,nt,nt,nt,nt,i,nt
COc1ccc2c(c1)O/C(=C\c1ccncc1)C2=O,nt,nt,nt,nt,i,nt
CCN(CCCNC(=O)CC(C(=O)N1CCc2ccccc21)n1ccnc1)c1cccc(C)c1 (configuration not stated),i,i,i,i,47,i
COCC(C)(O)CNC(=O)c1cccn(C)c1=O (configuration not stated),nt,nt,nt,nt,i,nt
CCOC(=O)c1sc(NC(=O)c2ccc(S(=O)(=O)N3CCCCCC3)cc2)nc1-c1ccccc1,i,49.6,i,i,i,i
O=C(CSc1nc(C(F)(F)F)cc(=O)[nH]1)N1CCN(c2ccccc2)CC1,nt,nt,nt,nt,i,nt
COc1ccccc1NC(=O)C1=C(C)Nc2nc(-c3cccs3)nn2C1c1ccccc1[N+](=O)[O-] (configuration not stated),nt,nt,nt,nt,35.0,nt
Cc1onc(-c2ccccc2Cl)c1C(=O)NCCn1c(C)cc2ccccc21,i,i,i,i,87.0,nt
COc1ccnc(CSC(N)=Nc2ccccc2OC)c1,i,i,i,i,40,i
CCOC(=O)N1c2ccccc2Sc2ccccc21,i,i,i,i,i,i
CC(C)CNS(=O)(=O)c1ccc2nc(NC(=O)c3ccccn3)sc2c1,nt,nt,nt,nt,96,nt
Cc1ccc(-c2cc(-c3cccc(F)c3)n[nH]2)c(O)c1,i,66,i,i,i,i
Cc1nc(SCc2nc3ccc(Br)cc3[nH]2)c2oc3ccccc3c2n1,nt,i,i,i,i,i
CC(=NNC(=S)N1CCC1)c1ccccn1,nt,34,i,i,72,i
CCC(=O)Nc1c2c(nn1-c1ccc(C)cc1C)CSC2,i,47.9,i,i,i,i
Cc1cccc(NC(=O)CSc2cccc3cccnc23)c1,i,i,i,i,49,i
COC(=O)C1=C(C)N(Cc2ccccc2)C(=NCCc2c[nH]c3ccccc23)N[C@H]1c1cccc(F)c1,nt,i,i,i,i,i
SMILES,3CLpro inhibitor,PfHsp40 rescue,BH1578 lux ind,PrP UTR inh,SSB-PriA inh,PrPC surface inh
N#Cc1nc(COc2ccccc2F)oc1NCCc1ccccc1,i,?,i,i,43.3,i
O=C(Cn1cnc2c(cnn2C2CCS(=O)(=O)C2)c1=O)N1CCCc2ccccc21 (configuration not stated),nt,nt,nt,nt,i,nt
O=C(O)c1cccc2c1NC(C(=O)O)C1CC(Sc3ccccc3[N+](=O)[O-])C(Cl)C21 (configuration not stated),i,55.3,i,i,i,i
O=C(Nc1ccccc1)OCCNC(=O)c1cccnc1,nt,nt,nt,nt,i,nt
CC1(C)CNc2cc(N)ccc2S1,i,i,i,i,74.2,i
Clc1ccc(C(Cc2nc3ccccc3[nH]2)=NNc2ccccc2)cc1,nt,nt,nt,nt,i,nt
Cc1cc(NC(=O)CSc2nc(N)c(NC(=O)c3ccc(F)cc3)c(=O)[nH]2)no1,nt,nt,nt,nt,i,nt
CS(=O)(=O)c1ccc(Nc2nc(CC(=O)Nc3ccc4c(c3)OCO4)cs2)cc1,nt,nt,nt,nt,i,nt
O=S(=O)(NC1CC2CCC1C2)c1ccc(Br)cc1 (configuration not stated),i,67.4,i,i,i,i
Cc1ccc(S(=O)(=O)N2CCOC23CCN(C(=O)c2cc(Cl)ccc2Cl)CC3)cc1,i,90.6,i,i,i,i
CCCNC(=O)Cn1nc2c(c1NC(=O)C(C)(C)Oc1ccc(Cl)cc1)CSC2,nt,nt,nt,nt,i,nt
OC(Cn1cncn1)(c1ccc(F)cc1)c1ccc(Cl)cc1 (configuration not stated),i,108,i,i,i,i
O=C(Nc1nc(-c2ccccn2)cs1)c1ccc(Cl)c([N+](=O)[O-])c1,nt,nt,nt,nt,i,nt
COC(=O)Nc1ccc(S(=O)(=O)NCC2CCN(C(=O)c3cccnc3)CC2)cc1,nt,nt,nt,nt,i,nt
O=C(/C=C/c1cccc(C(F)(F)F)c1)Nc1cccc(C(F)(F)F)c1,i,83.0,i,i,i,i
COc1ccc2c(Cl)c(C(=O)NN)sc2c1,i,i,i,i,i,i
O=S(=O)(CCSc1ccccn1)c1nc2ccccc2s1,i,58.6,i,i,i,i
O=C(NN=Cc1ccc(O)c2ncccc12)c1cccc(Br)c1,nt,nt,nt,nt,i,nt
O=C(CS(=O)(=O)Cc1ccccc1)Nc1nnc(-c2ccc(F)cc2)o1,nt,nt,nt,nt,i,nt
O=C(/C=C/c1ccc(-c2cccc([N+](=O)[O-])c2)o1)N1CCOCC1,i,nt,i,nt,i,i
COc1cc2c(cc1OC)C(c1ccc(O)cc1)NCC2 (configuration not stated),i,74,i,i,i,i
CC(C)C(=O)Nc1ccc(S(=O)(=O)NCC2CCN(Cc3ccco3)CC2)cc1,nt,nt,nt,nt,i,nt
CCc1ccc(-c2csc3[n+]2CCN3C(C)=O)cc1,i,93,i,i,i,i
CC(C)C(=O)Nc1ccc(S(=O)(=O)NCC(=O)N2CCO[C@H](c3ccccc3)C2)cc1,nt,nt,nt,nt,i,nt
O=C(c1ccc2nsnc2c1)N1C2CCC1CC(S(=O)(=O)c1ccccc1)C2 (configuration not stated),nt,nt,nt,nt,74.0,nt
SMILES,3CLpro inhibitor,PfHsp40 rescue,BH1578 lux ind,PrP UTR inh,SSB-PriA inh,PrPC surface inh
Nc1cc2c(cc1[N+](=O)[O-])-c1ccccc1C2=NO,nt,73,i,i,i,i
O=C(O)C/C(=C\c1ccc(Cl)cc1)c1nc2ccccc2o1,i,135,i,i,i,i
CCCS(=O)(=O)N1CCC(C(=O)NCCCN(CC)c2cccc(C)c2)CC1,i,i,i,i,i,i
O=C(c1ccc(-c2ccccc2)c(F)c1)C1CCCN(C(=O)c2cncs2)C1 (configuration not stated),i,412.0,i,i,i,i
Cc1cc(NC(=O)COc2ccc(Cl)cc2Cl)n(C)n1,nt,nt,nt,nt,i,nt
Nc1nonc1-n1nnc(C(=O)NN=Cc2cccc(Cl)c2)c1CN1CCCCCC1,nt,nt,nt,nt,i,nt
Cc1cc2cc(CNC(=S)Nc3ccc(OC(F)(F)F)cc3)ccc2[nH]1,i,i,i,i,57.8,i
Cc1nnc(N=c2ssnc2Cl)o1,nt,362.3,i,i,i,i
COC(=O)c1ccc(NC(=O)c2ccc(C(C)(C)C)cc2)cc1,nt,nt,nt,nt,i,nt
COc1ccc(-c2cc3nc(-c4ccccc4)cc(N4CCCC(O)C4)n3n2)cc1 (configuration not stated),i,66.1,i,i,i,i
Oc1c(C(Nc2ccccn2)c2ccccn2)ccc2cccnc12 (configuration not stated),i,63.3,i,i,i,i
COc1ccc(OC)c2sc(N(CCCN(C)C)C(=O)c3ccc(S(=O)(=O)N4CCc5ccccc5C4)cc3)nc12,nt,nt,nt,nt,i,nt
CC1=C(C(=O)Nc2ccccc2)C(c2ccc(O)cc2)N2C(=O)CSC2=N1 (configuration not stated),i,i,23.1,i,i,i
Cc1ccc(-n2c(Cc3cccs3)nnc2SCC(=O)Nc2ccc3c(c2)OCO3)cc1,nt,nt,nt,nt,61.6,nt
O=C(Nc1ccc(Cn2cccn2)cc1)c1ccc(COc2ccc(Br)cc2)cc1,i,i,i,i,i,i
COc1ccc(-c2nc3cnccn3c2Nc2ccc3c(c2)OCO3)cc1,i,i,i,i,i,i
